The values below come from ChEMBL document CHEMBL4513146, “CO-ADD screening of Karazin Kharkiv National University (Ukraine) compounds”.

Measured potencies and affinities stand elsewhere.

In the assay the test system is Klebsiella pneumoniae. The settings on record: Concentration 32 ug.mL-1;; ASSAY_TEST Inhibition of Bacterial Growth; detection method Absorption (OD600); MEDIA CAMHB; plate type 384well; NBS; CORNING #3640; time 18 hr.
With `COc1ccc(NC(=O)Cn2nc3ccc(SCc4ccc(Cl)cc4)nn3c2=O)cc1`, the Inhibition turned out to be 1.71%.

Take `O=C(CSc1nnc2c(=O)n(-c3ccc(F)cc3)ccn12)N1CCN(c2ccc(F)cc2)CC1`: the Inhibition was -5.39%.

Consider `Cc1ccc2c(c1)N(C(=O)Cn1nc3ccc(S(=O)(=O)C(C)(C)C)nn3c1=O)CCO2`, for which the Inhibition was determined as 13.78%.

`COc1cccc(CNC(=O)Cn2nc3c4cc(-c5cc(C)ccc5C)nn4ccn3c2=O)c1OC`: the Inhibition amounted to 6.77%.

Take `COc1cccc(N(Cc2ccc(F)cc2)S(=O)(=O)c2ccc3nncn3c2)c1`: the Inhibition is given as -3.46%.

Regarding `Cc1ccc(NC(=O)Cn2c(=O)c3nnc(C(C)C)n3c3ccccc32)cc1C`, the Inhibition amounted to 11.54%.

As for `O=C(CSc1nc2ccccc2n2cnnc12)NCc1ccccc1Cl`, the Inhibition was found to be 2.85%.

As to `CCc1nnc2c(=O)n(CC(=O)Nc3cccc(C#N)c3)c3ccccc3n12`, the Inhibition is given as 9.63%.

`Cc1ccc(C)c(Cn2nc3c(=O)n(-c4ccc(C)c(C)c4)ccn3c2=O)c1`: the Inhibition was 6.6%.

Turning to `Cc1cc2nn(CC(=O)N3CCOCC3)c(=O)n2c(Nc2ccc(C)c(F)c2)n1`, the Inhibition was 15.3%.

For `CCCc1nnc2c(=O)n(CC(=O)Nc3cccc(C#N)c3)c3ccccc3n12`, the Inhibition is 0.67%.

Consider `COc1ccc(-c2cc3c4nnc(SCC(=O)Nc5ccc(C)c(F)c5)n4ccn3n2)cc1`, for which the Inhibition is 1.13%.

Turning to `COC(=O)c1ccccc1NC(=O)Cn1nc2c3cc(-c4ccc(OC)cc4)nn3ccn2c1=O`, the Inhibition is listed as 20.11%.

For the compound `CCCCn1c(=O)c2sccc2n2c(=O)n(CC(=O)NC(C)CC)nc12` (centres undefined), the Inhibition is given as -2.58%.
